B1: LC3A_free_46_2334 (protein)
chain: TLVVVEVDVLAPDRATAEAFVADLEARIRARLAEAGIDAEVEVELEEGPDGKTFRVTVKVRLKDPEADPQEVADLVVDAIDESAEEHGLSYIISVEIIEE
B2: LC3A_28_811 (protein)
chain: SHVDEVIAAVKEEGEKLKNSKEDVLLEVRVSGDITVEEAERLMDAIEEIARELAKNRKVYIVITAEEPISQEVLDTILDRAEEIEEKYPNVSVIVALPEE
B3: LC3A_3_1711 (protein)
chain: GEELIEEAEKILKEKGLSEETKKAVLEALKALLEKGYINAAKELIKLLKEAKDLSDEVILDFAKDVLEYVKTEDVSEEETIKKIKEEYEIAKNEEEIEEL
B4: LC3A_free_46_2301 (protein)
chain: IKVEIDIYFGAAPLEKIEEAAKRLTETAEKKAKELGAEVEIEVKITKNEDGTYTLEIRITAKVKTLEDANKFIQAISDKVDEINKELGIAAIMSIEVIEE
B5: LC3A_3_1472 (protein)
chain: LEERLEEVLKRLREAGASEEVLEAVREAYEKLKELGHEEAAKTFIEEMEKLVGLPSELLLAFAEDVLAAVEKYADDPEKLIEEIKSIAAATRNEAEIIEL
B6: LC3A_28_903 (protein)
chain: SPALESAEKALKEVKKAVAAGNQEPLVLEVKAPSTQEDVDKLLKLLEEIAEEASKLKGVSIIIDIDESVSQENRDRIIDKAEELEEKYPNVTIIIALPES
B7: LC3A_17_539 (protein)
chain: KEELKEELKKLIEEAEKLVEEVKPYIPEEAEKAKKRLKEAKKLLEEGKLKEAAELLAETADEMADAVSETEWEDPLKRTLLELEFDSLAIEAESILLKLE
B8: LC3A_28_1059 (protein)
chain: MSIEEELEEALEEAREAVERGEEALIELTIDEDATEEDVELVLETMEEIAELTKDLPRTTIVVDVDHKNKEEVTKLVSEKGDRLEKRYPNVTVIIALSEE
B9: LC3A_28_671 (protein)
chain: SALEEQLEKALAEAKKLAAKGEPGVIVIEVPGDATEEEIERLIKTLEEIAEILKDVKGSAIVIELDKDLKEEHRQRIIDAAERINEKYPNVTVIIAMEER
B10: LC3A_45_1922 (protein)
chain: MYEATLDLLVPKELAEEAYELIKKLLEELEKKRGPNFKVDYETLDASYEASKDEEDVYLEVKIYAPTEEEALDAAIEIEEELSKELGGKVASIISVKKVP
B11: LC3A_28_979 (protein)
chain: SALEKELAAKIAEAKKAAAAGEPAVITIKVSGDTNEEQLAKIIETLEEIAEILKDVKGSAIIIDIDRGVDPKHKQKLIDKGEEIEKKYPNVTVIFALEEE
B12: LC3A_36_1337 (protein)
chain: MVVIVLSAASEEVRAAEEAHYRAKGATVFAVAVEDLDEATKEEILAVVKAAGPDADIIIVAVAETEEGLAKVLKKASELADYIEEETGRTVIIEVDLVEK
B13: LC3A_141_370 (protein)
chain: KTVTFTKTFTNSSLDEVIAGMEELEKEVLAAHEKLGGGKVKVTVTVTIKNSKTGETKVIKEEFEADKETLEMIMEGVLIEAASARLTENANITVTVTLEA
B14: LC3A_28_1047 (protein)
chain: SELEENAEKAIAEARKQLEQGEEAVVTLKVPDMPTEEAVRIFRETLERLIALSKEYGGKKISVVVDFDGDQETFDAIVDIAEEAEKADPNLTVIVALSEE
B15: LC3A_28_815 (protein)
chain: MTAEEIIKQIREQAEKGKQSDEMVLIEVKISGTITEEEAKEIMEVIREESAELAKDRPVAVLIDLEAPISQEVIDLIADMAEEIEKELPNVSVIIALPEE
B16: LC3A_free_8_2554 (protein)
chain: ISEEQKAKISEVLDKAEEEIVKKAKEMGVSEEEINELEALMGFLLQDVLDALEEGPEAALKAFEEESKLIVEYAKELGEELAKEVKKVLEEAKKEIEKIL
B17: LC3A_28_1007 (protein)
chain: MSLIEKTKEEIKKALEQAEKGEDAFLEIEIPSTATKEEVEEVLKLIEEAAKEVSKLEGVKLYVVIDDSGSPEIHDLVVDRADEIEEKYPNVSVIIAYDDK
B18: LC3A_free_46_2383 (protein)
chain: YKAEIDIDFGAMDKETAEKIAEEIKKAAEEISKKYGVKVEVEVEIIEDEDGNYYLRVKITIEGEDKEKVEEAVNELIEKIDEIAEKANVSYIISVEFIDE
B19: LC3A_132_253 (protein)
chain: SKELLEKALKELKEILDKIVELLQAGKDPWPAIKELYEKALEYAKKLSLEETEKLAEEVEAYAEKLFAERLDPNNEEARRALEHIEMLLESVLIEKELRS
B20: LC3A_132_255 (protein)
chain: SKELLEKALKELKEILDKIVELLQAGKDPWPAVKELEEKAEEYAEKLSLEETEELVKESEKYAEELFAARLDPNNEEARRVLDHIEMLFESVLIEKELKS
B21: LC3A_132_254 (protein)
chain: SEELLEKALKELKELLDKIVADLKAGKDPWPTINKLYELALKYAEKLSLEETEKLAEESEKYAEELFAKELDPNDEEARRTLDIVEMLLESVLIEKELRS
B22: LC3A_28_1225 (protein)
chain: AAVDAEIAAARAAMAAAAAAGEEATITVKITGKTTLADVKRLMEALRAIVAEHAHLPRISIIIDLSGKVTQEQIDAAAEGGERIEKEFPNVTVILALDEN
B23: LC3A_28_983 (protein)
chain: MDPREQVEELIKKAKEAAAKGEATVFTITVTSTATEEDIELITEGLKEIAEILKDVKGSAIIVDVESGVPEEYIDKIAETMEEIEKANPNVTTIIALDED
B24: LC3A_free_8_2473 (protein)
chain: SVQELVDQITALLDELEEKVREKAKELGVDELDILELELEIGSLIADLISASDGTIEEVKEIAEEGLEEIEELAKELSEEIAEIVRETREKILALLEAAE
B25: LC3A_free_0_2120 (protein)
chain: KKTVVEVVIILDDSTSEEKAKEIHEKLKEEAEKLAKENGGELKSSLSKSDGSYIITLEITFDTEDIDLALEVERKLVEIAEKILKEANVEATIYSSVYLE
B26: LC3A_free_39_2211 (protein)
chain: SEEELEELLKKVAEESGLDYEYIRERVEEIRRVAGLSLEQMLELVKAILEAVREGADAEEILEEVLALAKELVAAGKSPEEIAEALLEEVEDFRNLIPLD
B27: LC3A_free_39_2213 (protein)
chain: SEEELEELLKKVAEESGLDYEYIKKKIEEIQKVAGLSLEQMKKIVEAILEAVKEGANAEEILERILALAKELKAAGKSPEEIAKALLEEVEDYRNLIPLD
B28: LC3A_free_0_2116 (protein)
chain: KKTVVEVLVILDESTTEEEAKKAYEELKKKAEEIAKKYGWEVKVELSKSDGSWIITVTLTSDSTDIDKALEIARELSDAAEEIAKELGLDATIYESVYLE
B29: LC3A_28_1087 (protein)
chain: SELEEQLKKALEEAKKAKEEGKEVTLEITVPDTATEEDIELVKETLKEIAEIAKELPSLSVVINLTGKNAQAKATELSAHAEELEKEVPNLTVIIALDED

The full ranking holds about 2,300 sequences; the median of “median log2 fold change of GCK-ALFA target abundance (FLAG IP / Myc IP barcode read proportion)” is about 0.095, and the lowest 2% start at about -0.47. This is one part of a sample in which the lowest values are shown more often than they occur.

The target in the assay is MAP1LC3A, Q9H492. The assay is described as follows: median log2 fold change of GCK-ALFA target abundance (FLAG IP / Myc IP barcode read proportion) (log2 ratio); each designed protein is fused to an ALFA-tag nanobody in HEK293 cells to bring the named protein to FLAG-tagged glucokinase (GCK); Myc marks an untargeted standard; higher = target protein stabilised (more abundant). As to conditions: target protein: 3xFLAG-MCP-GCK-ALFA reporter; HEK293 landing pad (RPLP). The essentials: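 The readout is target abundance, the per-binder median log2 ratio of FLAG to Myc barcode read proportions. It came from HEK293 landing-pad cells carrying a recombined ALFA-nanobody-fused binder library, induced with 2 μg mL^−1 doxycycline and transfected with a plasmid for a FLAG-tagged target and a Myc-tagged standard. After 48 h, lysates were immunoprecipitated with anti-FLAG and anti-Myc, and circular RNA barcodes were reverse transcribed, amplified and sequenced. Each barcode needed a proportion of at least 10^−7 in both replicates and each binder at least 3 barcodes per replicate, a pseudocount of 10^−6 was added, and the replicates were pooled.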
For the molecule B1, the “median log2 fold change” value amounted to 0.0611.

Take B2: the “median log2 fold change” value is -0.124. The result for B3 reads -0.0281; that for B4, -0.0458; that for B5, 0.213. The result for B6 reads -0.303; that for B7, -0.51; that for B8, -0.148.

For B9, the “median log2 fold change” value was determined as 0.0757. The result for B10 reads -0.405. As for B11, the figure is -0.00812; as for B12, 0.15.

B13: the “median log2 fold change” value was -0.474.

As to B14, the “median log2 fold change” value is -0.153. The result for B15 reads -0.179; that for B16, -0.0712; that for B17, -0.353.

Take B18: the “median log2 fold change” value was determined as 0.115.

On to B19, for which the “median log2 fold change” value stood at 0.0444.

On to B20, for which the “median log2 fold change” value is 0.276. As for B21, the figure is -0.669. The result for B22 reads 0.191; that for B23, -0.2. The result for B24 reads -0.379; that for B25, -0.12. In the case of B26, the “median log2 fold change” value was -0.819. The result for B27 reads 0.203. Consider B28, for which the “median log2 fold change” value was -0.122. With B29, the “median log2 fold change” value came out at 0.251.
